Bioassay records as filed in PubChem BioAssay.
UBC13 inh – UBC13 polyubiquitin chain formation inhibitors, primary screen, biochemical, TR-FRET, uHTS; Ubiquitin-conjugating enzyme E2 N (Homo sapiens), P61088; inhibition, % at 20 µM; 330,000 tested, 0.47% active; in the data active means inhibition above about 45%, passing the limit was not always enough
MEKK2 WT-MEK5 – modulators of MEK5 binding to wildtype MEKK2, primary screen, biochemical, multiplex bead flow cytometry, Alexa488-MEK5; Mitogen-activated protein kinase kinase kinase 2 (Homo sapiens), Q9Y2U5; Alexa488-MEK5 binding to MEKK2 WT; actives lie on both sides; binding response (% of control), % at 10 µM; 290,000 tested, 1.1% active; AID 1531, 2009; in the data active means binding response below about 67% or above about 130%
MEKK2mut PB1 HTS – MEK5 binding signal on mutant MEKK2 PB1, primary screen, biochemical, multiplex bead flow cytometry, Alexa488-MEK5; AID 1530, 2009; percent response, % at 10 µM; Alexa488-MEK5 binding to MEKK2 mutant; 290,000 tested, 0.35% active; in the data active means percent response above about 24%, passing the limit was not always enough
MEKK3 PB1 HTS – modulators of MEKK3-MEK5 PB1 binding, primary screen, biochemical, wildtype MEKK3, multiplex bead flow cytometry, Alexa488-MEK5 | Mitogen-activated protein kinase kinase kinase 3 (Homo sapiens), Q99759 | bead-based flow cytometry, Alexa488-MEK5 binding to MEKK3; actives lie on both sides; 0 = blocked by unlabeled MEK5, 100 = vehicle | binding response (% of control), % at 10 µM | 290,000 tested, 1.4% active | AID 1529, 2009;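 active means binding response more than 3 SD above or below the average of its plate-row segment, actives on both sides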;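 further: Alexa488 bead fluorescence after subtracting the streptavidin-only scavenger bead signal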
Target sequence (Q99759 whole entry, looked up): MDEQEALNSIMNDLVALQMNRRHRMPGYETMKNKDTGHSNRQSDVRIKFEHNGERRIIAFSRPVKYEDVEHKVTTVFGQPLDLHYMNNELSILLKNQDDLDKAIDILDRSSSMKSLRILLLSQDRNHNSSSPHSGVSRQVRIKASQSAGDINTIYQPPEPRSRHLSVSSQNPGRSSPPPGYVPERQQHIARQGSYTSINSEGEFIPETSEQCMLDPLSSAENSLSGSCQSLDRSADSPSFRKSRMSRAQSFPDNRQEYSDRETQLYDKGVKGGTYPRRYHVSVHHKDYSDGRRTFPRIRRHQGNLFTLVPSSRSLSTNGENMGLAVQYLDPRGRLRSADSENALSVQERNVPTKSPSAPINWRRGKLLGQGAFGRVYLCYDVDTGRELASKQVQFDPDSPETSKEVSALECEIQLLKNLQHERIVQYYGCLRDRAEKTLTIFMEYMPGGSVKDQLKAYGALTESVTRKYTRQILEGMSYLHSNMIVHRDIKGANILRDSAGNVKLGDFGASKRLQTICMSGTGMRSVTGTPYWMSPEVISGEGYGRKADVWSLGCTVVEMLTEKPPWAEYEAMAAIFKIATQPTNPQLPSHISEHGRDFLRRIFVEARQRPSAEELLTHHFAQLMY
MEKK2wt confirm – modulators of MEK5 binding to wildtype MEKK2, confirmation, biochemical, single concentration, multiplex bead flow cytometry | 5,900 tested, 2.4% active | AID 1892, 2009 | binding response (% of control), % at 10 µM | shares compounds with MEKK3 PB1 HTS | Alexa488-MEK5 binding to MEKK2 WT; actives lie on both sides; in the data active means binding response below about 16% or above about 210%; inactive means in between
MEKK2mut-MEK5 – mutant MEKK2 PB1-MEK5 binding signal retest – biochemical, single concentration, multiplex bead flow cytometry, confirmation | shares compounds with MEKK3 PB1 HTS | Alexa488-MEK5 binding to MEKK2 mutant | percent response, % at 10 µM | 5,900 tested, 2% active; in the data active means percent response mostly above about 71%, no sharp cut-off; inactive means mostly below about 38%;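 further: higher means compound restores mutant binding toward wildtype level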
MEKK3 confirm – MEKK3 wild-type PB1 binding to MEK5, inhibitors, confirmation, biochemical, bead multiplex flow cytometry, single concentration, wildtype; shares compounds with MEKK3 PB1 HTS; Alexa488-MEK5 binding to MEKK3; hits give low values; binding response (% of control), % at 10 µM; 5,900 tested, 1.8% active;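 active means binding response below 72% of control, or above a set upper limit, though filed actives all read lower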
Each line names hits and unclear results; the compound was inactive in the other large screens (follow-up assays come after a bar, where shown); [ ] = remark or other dose. This is a sample that favours compounds with a hit; in the whole collection about 2.3% have one here.

CCCCC(=O)OCC(=O)c1cc(C)n(-c2c(C)n(C)n(-c3ccccc3)c2=O)c1C	MEKK3 PB1 HTS 65[inhibitor] | MEKK2wt confirm inactive | MEKK2mut-MEK5 inactive | MEKK3 confirm inactive
CCCc1cc(C(=O)NNC(=S)Nc2cccc(C)c2)cs1	MEKK3 PB1 HTS 129 | MEKK2wt confirm inactive | MEKK2mut-MEK5 inactive | MEKK3 confirm inactive
CC(C)OC(=O)CSc1nc2ncccc2[nH]1	MEKK2 WT-MEK5 45.0[inhibitor], MEKK3 PB1 HTS 33.0[inhibitor] | MEKK2wt confirm inactive | MEKK2mut-MEK5 inactive | MEKK3 confirm inactive
O=C(c1ccc(Cl)cc1)N(Cc1ccco1)C1CCS(=O)(=O)C1 (configuration not stated)	MEKK2 WT-MEK5 1.0[inhibitor], MEKK3 PB1 HTS 2.0[inhibitor] | MEKK2wt confirm inactive | MEKK2mut-MEK5 inactive | MEKK3 confirm inactive
Cc1ccc(S(=O)(=O)N(C)C)cc1NC(=O)C(C)OC(=O)C1CCCCC1 (configuration not stated)	none (no result: MEKK2 WT-MEK5, MEKK2mut PB1 HTS, MEKK3 PB1 HTS)
CNC(=O)c1nn(-c2ccc(C)cc2)ccc1=O	MEKK2mut PB1 HTS 25 | MEKK2wt confirm inactive | MEKK2mut-MEK5 inactive | MEKK3 confirm inactive
CC(=O)c1cccc(NC(=O)C2=CN3CCS(=O)(=O)N=C3C=C2)c1	none (no result: MEKK2 WT-MEK5, MEKK2mut PB1 HTS, MEKK3 PB1 HTS)
Oc1[nH]c2ccccc2c1C1=NCCCC1	none
COc1ccccc1NC(=O)NCCCl	MEKK2 WT-MEK5 1.0[inhibitor], MEKK3 PB1 HTS 5.0[inhibitor] | MEKK2wt confirm inactive | MEKK2mut-MEK5 inactive | MEKK3 confirm inactive
Cc1ccc2nc(N(CCCN(C)C)C(=O)c3ccc(Br)s3)sc2c1	MEKK2 WT-MEK5 169.0 | MEKK2wt confirm inactive | MEKK2mut-MEK5 inactive | MEKK3 confirm inactive
O=C(O)c1ccc(COc2ccccc2Cl)cc1	none
CCOC(=O)NC(=O)/C(N=Nc1cc(C)cc(C)c1)=C(\C)O	none
Cc1ccc(/C=N/n2nnnc2N)cc1[N+](=O)[O-]	MEKK3 PB1 HTS 128 | MEKK2wt confirm inactive | MEKK2mut-MEK5 inactive | MEKK3 confirm inactive
S=C(NCCN1CCOCC1)Nc1ccc(Br)cc1	MEKK3 PB1 HTS 145 | MEKK2wt confirm inactive | MEKK2mut-MEK5 inactive | MEKK3 confirm inactive
Cc1cc2cc(CN(CCN3CCOCC3)C(=O)Nc3ccccc3F)c(=O)[nH]c2cc1C	none
Cc1ccc(NC(=O)c2cc(S(=O)(=O)N3CCOCC3)cn2C)cc1Cl	none
Cc1ccc(S(=O)(=O)N2CCCOC2)cc1	MEKK3 PB1 HTS 79.0[inhibitor] | MEKK2wt confirm inactive | MEKK2mut-MEK5 inactive | MEKK3 confirm inactive
CC1CCCN(C(=O)C2CC(=O)N(c3ccc(Cl)cc3)C2)C1 (configuration not stated)	none
COc1cccc(-c2nc(-c3ccccc3)nc(N3CCN(C)CC3)c2C#N)c1	none
CN(C)c1nc(Oc2ccc(/C=N/O)cc2)nc(N(C)C)n1	none
CN(CCCNC(=O)Cn1cccc1C(=O)c1ccccc1)C1CCCCC1	none
O=C(NC(=S)Nc1ccccc1Cl)c1cncc(Br)c1	none
CCOC(=O)c1ccc(NC(=O)Cn2nnc(-c3ccccc3)n2)cc1	MEKK2 WT-MEK5 134.0 | MEKK2wt confirm inactive | MEKK2mut-MEK5 inactive | MEKK3 confirm inactive
O=C(CSc1cccc[n+]1[O-])Nc1ccc2c(c1)OCO2	MEKK3 PB1 HTS 71[inhibitor] | MEKK2wt confirm inactive | MEKK2mut-MEK5 inactive | MEKK3 confirm inactive
